Measured values: PubChem BioAssay (NCI)
This is part of a sample that, as a whole, favours compounds with a hit. Of some 83,000 tested, about 20% had one in any assay.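 Growth was measured after 48 h exposure to one concentration of compound in 96-well plates. Values under 10 count as active.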 Unmarked numbers belong to inactive results. Active and inactive are the calls of the source.

Columns and labels:
Test in all cases: NCI-60 one-dose screen, 48 h (100 = growth as untreated, 0 = no growth, -100 = all killed)
Conditions in all cases: 10 µM unless noted
[1] = tested on: NCI-H23 lung
[2] = tested on: NCI-H226 lung
[3] = tested on: NCI-H322M lung
[4] = tested on: HOP-62 NSCLC
[5] = tested on: NCI-H460 lung
[6] = tested on: A549/ATCC NSCLC
[7] = tested on: 786-0 renal
[8] = tested on: COLO 205 colon
[9] = tested on: DU-145 prostate
[10] = tested on: K-562 leukemia
[11] = tested on: MALME-3M melanoma
[12] = tested on: MDA-MB-231 breast
[13] = tested on: RXF 393 renal
[14] = tested on: SF-268 CNS
[15] = tested on: SF-295 CNS
[16] = tested on: SF-539 CNS
[17] = tested on: UACC-257 melanoma
[18] = tested on: M14 melanoma
[19] = tested on: NCI-H522 lung

Row | Compound | growth [1] [%] | growth [2] [%] | growth [3] [%] | growth [4] | growth [5] [%] | growth [6] | growth [7] [%] | growth [8] [%] | growth [9] [%] | growth [10] | growth [11] [%] | growth [12] [%] | growth [13] [%] | growth [14] [%] | growth [15] [%] | growth [16] [%] | growth [17] [%] | growth [18] [%] | growth [19] [%]
1 | O=C1N(Cc2ccccc2Cl)c2ccccc2C12NN=C(c1ccccc1)S2 (stereo not given) | 54.8 | 67.5 | 56.5 | 61.2% | 17.5 | 53.4% | 73.7 | 100 | 61.9 | 43.1% | 82.8 | 72.8 | 75.1 | 51.7 | 41 | 66.3 | 87.6 | 58.3 | 
2 | Cc1ccc(C)c(NC(=O)c2sc3c(=O)[nH]cnc3c2C)c1 | 93.4 | 106 | 103 | 80.8% | 81.9 | 74.6% | 89.9 | 83.3 | 108 | 29.6% | 62.6 | 97.4 | 90.1 | 101 | 73.3 | 94.2 | 94.5 | 57.8 | 
3 | COc1ccc(Oc2nc(Nc3ccc(N4CCOCC4)cc3)ncc2NC(=O)Nc2cccc(OC)c2)cc1 | 72.2 | 42.1 | 53.3 | 64.7% | 41.5 | 41.7% | 80.7 | 17.8 | 47.5 | 57% | 69.7 | 28.8 | 39.4 | 74.4 | 81.1 | 28.3 | 91.5 | 71.9 | 
4 | O=C1CCCN1C(O)CCN(Cc1ccccc1)Cc1ccc(Cl)cc1 (stereo not given) | 103 | 105 | 95.5 | 104% | 105 | 103% | 95.7 |  | 110 |  | 109 | 112 | 123 | 105 | 94.2 | 114 | 106 | 99.9 | 93.3
5 | COc1ccc(-c2cc(-c3ccc(OC)cc3)c3sc(=O)[nH]c3n2)cc1 | 98 | 71 | 82.3 | 70.5% | 94 | 78.4% | 79.3 | 107 | 107 | 94.2% | 109 | 87.6 | 77.7 | 92.6 | 96.8 | 81.8 | 104 | 109 | 
6 | COc1ccccc1/C=N\Nc1ccc([N+](=O)[O-])cn1 | 101 | 98.7 | 107 | 106% | 123 | 105% | 105 | 102 | 114 | 112% | 117 | 103 | 115 | 105 | 96.3 | 98.7 | 108 | 94.4 | 
7 | C/C(=N\Nc1ccc([N+](=O)[O-])cn1)c1ccc(N)cc1 | 109 | 109 | 120 | 109% | 110 | 96.1% | 99.7 | 104 | 116 | 13.8% | 133 | 88.9 | 132 | 94.4 | 128 | 93.7 | 105 | 106 | 
8 | Nc1cc(C(=O)O)cc(C(=O)O)c1 | 108 | 108 | 102 | 98.1% | 112 | 108% | 96.8 | 99 | 145 | 96.6% | 92.8 | 102 | 128 | 115 | 113 | 103 | 110 | 98.9 | 
9 | N/C(=N\OC(=O)c1ccccc1)C(C(=O)NOC(=O)c1ccccc1)C1CCCCC1 (stereo not given) | 49.3 | 100 | 84.7 | -7% (active) | 34.5 | 1.51% (active) | 76 |  | 57.7 | 2.85% (active) | 85.3 | 81.8 | 82.1 | 31.9 | 41.6 | 75.1 | 92.2 | 75.2 | 
